Reference: PubChem BioAssay AID614 (Sanford-Burnham Center for Chemical Genomics, 2007)
The campaign covered roughly 21,000 compounds. Fewer than 10 were called active.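 The calls were made as follows: active = inhibition above 50% at the 20 µM single-dose screen; inactive = the rest.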 These entries were drawn from the full list.

Biological target: Alkaline phosphatase, tissue-nonspecific isozyme (Homo sapiens) (UniProt P05186)
Assay: human TNAP enzyme inhibitors, primary screen, biochemical, colorimetric, phosphate release readout (AID 614)
Conditions: purified TNAP, pNPP, malachite green phosphate absorbance; at 20 µM; stronger effect = higher value

Sequence of Alkaline phosphatase, tissue-nonspecific isozyme (Homo sapiens) (P05186 whole entry, looked up): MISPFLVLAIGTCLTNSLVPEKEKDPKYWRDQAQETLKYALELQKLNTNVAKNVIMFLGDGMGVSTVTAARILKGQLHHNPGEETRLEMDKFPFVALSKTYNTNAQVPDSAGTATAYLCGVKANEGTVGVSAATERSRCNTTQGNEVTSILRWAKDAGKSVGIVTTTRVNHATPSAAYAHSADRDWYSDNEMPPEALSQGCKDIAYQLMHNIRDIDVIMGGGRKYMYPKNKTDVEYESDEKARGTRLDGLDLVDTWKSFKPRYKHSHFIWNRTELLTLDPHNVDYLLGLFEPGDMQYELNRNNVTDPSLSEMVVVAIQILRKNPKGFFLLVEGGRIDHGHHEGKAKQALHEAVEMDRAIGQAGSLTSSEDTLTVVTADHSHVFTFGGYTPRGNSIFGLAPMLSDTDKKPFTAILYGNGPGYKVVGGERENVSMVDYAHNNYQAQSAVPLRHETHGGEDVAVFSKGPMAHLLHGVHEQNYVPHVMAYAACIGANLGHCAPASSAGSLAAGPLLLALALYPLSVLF

inhibition, inactive:
CC1CCN(C(=O)Cn2cc(C(=O)c3ccco3)c3ccccc32)CC1 14.2%, O=C(c1ccccc1)N1CCN(C(=O)N2CCCCC2)CC1 -5.7%, CC1C(c2ccccc2)=[N+]([O-])C2(CCCC2)N1O (centres undefined) 12.6%, Cc1nonc1OCCn1nnnc1N 8.7%, O=C(OC(C(=O)NC1CCCC1)c1ccc(F)cc1)c1ccno1 (centres undefined) 0%, CCc1ccccc1NC(=O)CSc1nnc([C@@H](NC(=O)OC(C)(C)C)C(C)C)o1 4.3%, CC1OC2C(OC1C)N(S(C)(=O)=O)CCN2S(C)(=O)=O (centres undefined) 10%, O=C(CCN1C(=O)c2ccccc2C1=O)Nc1ccncc1 7.9%, CCOC(=O)CSc1nc2sc3c(c2c(=O)[nH]1)CC(C)(C)OC3 -12.8%, COc1ccc(-c2cc(C(F)(F)F)n3nc(C(=O)N4CCOCC4)c(Cl)c3n2)cc1 6%, C=C(Br)Cn1c(CCCC)nc2ccccc21 0%, COc1ccc(Br)cc1/C=N/n1c(C)nnc1C 8.2%, CCC(=O)Nc1sc(C(=O)N2CCCCC2)c(C)c1C#N -23.7%, CCCCNc1nc2ccccc2nc1NS(=O)(=O)c1cccs1 1.2%, COc1cc(C2C(C(=O)c3sc(C)nc3C)=C(O)C(=O)N2CCN(C)C)cc(OC)c1OC (centres undefined) 13%, Cc1cc(C)c(C#N)c(SCc2ccccc2C(=O)O)n1 -0.3%, CCCCc1nc2ccccc2c(=O)n1NC(=O)c1c(O)c2cccc3c2n(c1=O)CC3 4.4%, Cc1ccc2cc(C#N)c(SCC(=O)NCC3CCCO3)nc2c1C (centres undefined) 8.6%, COc1ccc2c(c1OC)C(=O)OC2c1c(O)nc(SC)n(-c2ccccc2)c1=O (centres undefined) -0.7%, Cc1ccc2c(NC(=O)C3CC3)cccc2n1 9.9%, O=c1c(F)cn(C2CCCO2)c(=O)n1Cc1ccccc1Cl (centres undefined) 7.7%, COCCNC(=O)c1ccccc1-c1nc(-c2ccccc2Cl)no1 1.6%, Cc1cc(C)nc(N(C#N)CC(=O)Nc2ccccc2)n1 -15.3%, CCCCNC(=O)CSc1nccn1Cc1ccccc1 10.7%, CCC(C)NC(=O)N[C@@H](CCSC)C(=O)O (some centres undefined) 8.1%, O=C(Nc1cnccn1)c1cccnc1 6.7%, COc1ccc(-c2n[nH]c(C)c2-c2ccc(OC)c(OC)c2)c(O)c1 7.2%, c1nc(COc2nsnc2N2CCOCC2)cs1 5.5%, Cc1cc2ccccc2n2c(SCC(=O)N3CCN(C(=O)c4ccco4)CC3)nnc12 12.5%
